Data reported in ChEMBL document CHEMBL3988442, “University of Dundee, Small-Polar-MMV Screening Library” (2021).
For some of these results: Measured potencies and affinities stand elsewhere.

Experiments:
Design in all cases: scale not given: direction of the effect not stated beside the values
[1] = molecular target: Protein translocase subunit SecA (Escherichia coli (strain K12)) (UniProt P10408); experiment: Assay to Identify E. coli SecA ATPase Inhibitors; type: functional; conditions: 30 µM
[2] = molecular target: T1, Ubiquitin-activating enzyme e1, putative (Leishmania donovani (strain BPK282A1)) (UniProt E9BSI1); experiment: Leishmania donovani Ubiquitin Activating Enzyme (LdE1); type: functional; conditions: 30 µM
T1 sequence (whole entry): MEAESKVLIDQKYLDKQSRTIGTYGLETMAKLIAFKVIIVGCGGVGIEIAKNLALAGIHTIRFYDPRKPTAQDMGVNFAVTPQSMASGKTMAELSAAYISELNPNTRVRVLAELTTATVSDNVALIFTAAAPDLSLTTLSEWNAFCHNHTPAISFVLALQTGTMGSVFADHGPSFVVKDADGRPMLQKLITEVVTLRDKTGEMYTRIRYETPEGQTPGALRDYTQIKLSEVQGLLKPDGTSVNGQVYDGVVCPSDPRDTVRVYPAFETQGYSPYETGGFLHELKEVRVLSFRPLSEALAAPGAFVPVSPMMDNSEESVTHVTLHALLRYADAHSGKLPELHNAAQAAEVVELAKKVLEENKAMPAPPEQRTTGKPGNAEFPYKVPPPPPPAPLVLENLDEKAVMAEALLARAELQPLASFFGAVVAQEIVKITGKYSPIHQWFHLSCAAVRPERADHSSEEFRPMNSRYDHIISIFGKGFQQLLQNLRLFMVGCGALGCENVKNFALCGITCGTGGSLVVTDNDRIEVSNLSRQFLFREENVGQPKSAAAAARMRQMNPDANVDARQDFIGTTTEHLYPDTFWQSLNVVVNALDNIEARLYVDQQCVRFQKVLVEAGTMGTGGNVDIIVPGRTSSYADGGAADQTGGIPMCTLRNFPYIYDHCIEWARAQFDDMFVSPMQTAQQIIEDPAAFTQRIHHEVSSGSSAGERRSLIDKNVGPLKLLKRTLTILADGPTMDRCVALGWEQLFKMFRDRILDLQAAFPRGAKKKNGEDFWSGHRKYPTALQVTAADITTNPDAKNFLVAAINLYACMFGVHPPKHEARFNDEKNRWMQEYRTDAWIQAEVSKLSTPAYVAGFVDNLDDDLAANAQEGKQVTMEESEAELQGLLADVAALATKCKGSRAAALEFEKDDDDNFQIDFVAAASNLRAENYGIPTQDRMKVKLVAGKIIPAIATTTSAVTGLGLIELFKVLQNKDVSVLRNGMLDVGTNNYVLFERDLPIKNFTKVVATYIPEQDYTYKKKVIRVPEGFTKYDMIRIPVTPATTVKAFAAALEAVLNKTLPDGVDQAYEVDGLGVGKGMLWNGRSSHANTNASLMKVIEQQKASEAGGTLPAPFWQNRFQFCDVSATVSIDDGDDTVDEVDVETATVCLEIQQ

[3] = molecular target: AMP-activated protein kinase, AMPK (Homo sapiens) (UniProt P54646+O43741+P54619+Q9UGJ0+Q9Y478+Q13131+Q9UGI9); experiment: AMP-dependent Kinase enzyme assay. An in vitro enzyme assay that detects ADP turnover that is directly proportional to AMPK activity. This uses naive AMPK that is activated during the assay with MK-8722; type: functional; conditions: 30 µM
[4] = molecular target: Sialic acid-binding Ig-like lectin 9 (Homo sapiens) (UniProt Q9Y336); experiment: Hs-Siglec9 ALPHAscreen SOP 20170721; conditions: 10 µM
Trypanosoma cruzi = experiment: Trypanosoma cruzi phosphomannomutase and mannose-1-phosphate guanylyltransferase assay; type: functional; conditions: 10 µM
[5] = molecular target: T2, Arginase-2, mitochondrial (Homo sapiens) (UniProt P78540); experiment: in vitro enzyme assay to detect the production of urea directly proportional to the activity of Arginase II; type: functional; conditions: 33.3 µM; note: in the data most compounds retested in dose-response had high values
T2 sequence (whole entry): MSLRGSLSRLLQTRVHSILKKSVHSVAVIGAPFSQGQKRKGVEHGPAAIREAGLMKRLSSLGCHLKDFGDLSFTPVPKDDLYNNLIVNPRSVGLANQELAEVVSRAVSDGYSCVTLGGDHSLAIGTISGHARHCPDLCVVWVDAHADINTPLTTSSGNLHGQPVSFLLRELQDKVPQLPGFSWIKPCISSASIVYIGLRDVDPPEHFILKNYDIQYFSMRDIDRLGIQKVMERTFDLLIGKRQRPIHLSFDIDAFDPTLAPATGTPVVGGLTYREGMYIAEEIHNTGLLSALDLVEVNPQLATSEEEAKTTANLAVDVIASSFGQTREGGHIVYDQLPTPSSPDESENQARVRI

[6] = molecular target: T3, Proteasome subunit beta (Trypanosoma cruzi) (UniProt O96673); experiment: Trypanosoma cruzi proteasome chymotrypsin-like activity (TcProtChymo) assay.; note: in the data most compounds retested in dose-response had high values; type: functional; conditions: 9.37 µM
T3 sequence (whole entry): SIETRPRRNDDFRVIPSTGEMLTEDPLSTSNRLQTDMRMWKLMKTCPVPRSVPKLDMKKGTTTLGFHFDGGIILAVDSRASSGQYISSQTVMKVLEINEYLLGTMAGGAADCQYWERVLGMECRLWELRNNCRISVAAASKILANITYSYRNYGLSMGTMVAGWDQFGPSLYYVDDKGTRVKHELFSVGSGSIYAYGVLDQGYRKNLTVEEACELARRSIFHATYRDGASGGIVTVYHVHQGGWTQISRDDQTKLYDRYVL

Homo sapiens = organism: Homo sapiens; experiment: To identify inhibition of the IFN signalling (Jak-Stat) pathway via expression of an eGFP reporter gene under the control of an IFN-stimulated response element (ISRE) containing MxA promoter.; type: functional; conditions: 30 µM
[7] = molecular target: T4, Tyrosyl-tRNA synthetase, putative (Trypanosoma cruzi (strain CL Brener)) (UniProt Q4DSP6); experiment: Trypanosoma cruzi tyrosyl tRNA synthetase (TcYRS) _High Tyrosine SOP; type: functional; conditions: 30 µM; note: in the data most compounds retested in dose-response had high values
T4 sequence (whole entry): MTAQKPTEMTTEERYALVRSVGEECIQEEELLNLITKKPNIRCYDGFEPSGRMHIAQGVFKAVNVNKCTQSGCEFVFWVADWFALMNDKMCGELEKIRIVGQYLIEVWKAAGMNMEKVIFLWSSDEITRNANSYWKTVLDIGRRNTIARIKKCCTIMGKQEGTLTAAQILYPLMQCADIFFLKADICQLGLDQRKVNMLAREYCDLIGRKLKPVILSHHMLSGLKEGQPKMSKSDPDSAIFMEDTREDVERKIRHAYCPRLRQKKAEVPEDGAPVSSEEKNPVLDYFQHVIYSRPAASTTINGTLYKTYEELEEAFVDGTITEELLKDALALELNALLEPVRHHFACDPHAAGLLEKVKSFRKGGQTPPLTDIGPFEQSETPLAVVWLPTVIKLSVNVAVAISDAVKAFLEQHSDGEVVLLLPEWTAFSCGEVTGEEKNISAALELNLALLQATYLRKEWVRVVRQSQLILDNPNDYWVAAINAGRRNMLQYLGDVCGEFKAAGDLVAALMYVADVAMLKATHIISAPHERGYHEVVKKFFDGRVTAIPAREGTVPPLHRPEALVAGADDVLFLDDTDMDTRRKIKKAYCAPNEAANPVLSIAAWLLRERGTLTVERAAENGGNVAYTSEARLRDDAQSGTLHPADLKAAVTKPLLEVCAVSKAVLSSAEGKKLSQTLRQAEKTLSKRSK

[8] = molecular target: T4, Tyrosyl-tRNA synthetase, putative (Trypanosoma cruzi (strain CL Brener)); experiment: Trypanosoma cruzi tyrosyl tRNA synthetase (TcYRS) SOP; type: functional; conditions: 30 µM
[9] = molecular target: Chromo domain-containing protein 1 (Saccharomyces cerevisiae (strain ATCC 204508 / S288c) (Baker's yeast)) (UniProt P32657); experiment: ScCHD-1 Enzyme Inhibition Assay; type: functional; conditions: 30 µM; note: in the data most compounds retested in dose-response had high values
Sequence of Chromo domain-containing protein 1 (Saccharomyces cerevisiae (strain ATCC 204508 / S288c) (Baker's yeast)) (P32657 whole entry, the tested form may be a part): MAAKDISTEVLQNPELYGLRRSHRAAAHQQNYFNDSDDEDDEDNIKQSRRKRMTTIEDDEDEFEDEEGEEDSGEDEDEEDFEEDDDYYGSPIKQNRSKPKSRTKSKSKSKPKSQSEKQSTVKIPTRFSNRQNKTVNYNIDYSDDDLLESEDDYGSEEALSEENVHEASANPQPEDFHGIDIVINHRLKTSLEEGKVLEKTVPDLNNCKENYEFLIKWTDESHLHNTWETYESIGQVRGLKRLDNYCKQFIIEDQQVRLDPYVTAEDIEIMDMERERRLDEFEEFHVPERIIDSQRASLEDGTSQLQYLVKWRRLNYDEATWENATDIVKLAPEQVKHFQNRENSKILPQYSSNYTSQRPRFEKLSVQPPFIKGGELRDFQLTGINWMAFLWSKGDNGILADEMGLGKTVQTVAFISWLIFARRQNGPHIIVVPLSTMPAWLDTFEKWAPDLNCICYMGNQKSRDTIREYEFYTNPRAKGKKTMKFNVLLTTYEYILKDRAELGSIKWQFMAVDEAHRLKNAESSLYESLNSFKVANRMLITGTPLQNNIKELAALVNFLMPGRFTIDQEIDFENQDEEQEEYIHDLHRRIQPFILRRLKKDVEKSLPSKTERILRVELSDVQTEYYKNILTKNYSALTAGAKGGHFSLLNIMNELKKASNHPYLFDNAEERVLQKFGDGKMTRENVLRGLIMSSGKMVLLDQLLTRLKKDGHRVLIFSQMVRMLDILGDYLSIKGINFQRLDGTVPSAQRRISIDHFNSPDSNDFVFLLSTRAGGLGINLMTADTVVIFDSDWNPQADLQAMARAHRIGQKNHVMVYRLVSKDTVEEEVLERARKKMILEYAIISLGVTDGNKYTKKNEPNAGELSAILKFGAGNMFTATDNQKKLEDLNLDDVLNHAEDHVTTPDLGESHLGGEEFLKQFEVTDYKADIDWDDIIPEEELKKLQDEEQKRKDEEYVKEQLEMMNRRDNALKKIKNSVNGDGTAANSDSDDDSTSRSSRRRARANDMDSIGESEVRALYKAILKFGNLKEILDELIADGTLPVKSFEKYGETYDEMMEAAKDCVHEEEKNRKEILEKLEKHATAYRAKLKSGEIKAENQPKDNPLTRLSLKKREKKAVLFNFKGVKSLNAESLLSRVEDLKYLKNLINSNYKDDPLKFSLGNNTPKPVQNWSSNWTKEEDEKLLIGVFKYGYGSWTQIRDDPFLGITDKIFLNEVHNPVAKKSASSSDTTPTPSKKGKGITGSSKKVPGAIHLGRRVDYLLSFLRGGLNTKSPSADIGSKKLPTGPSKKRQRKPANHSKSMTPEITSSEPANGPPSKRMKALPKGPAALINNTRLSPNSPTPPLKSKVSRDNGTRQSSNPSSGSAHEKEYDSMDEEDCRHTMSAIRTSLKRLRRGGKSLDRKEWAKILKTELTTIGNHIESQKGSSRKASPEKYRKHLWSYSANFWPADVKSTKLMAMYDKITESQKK

Sequence of Sialic acid-binding Ig-like lectin 9 (Homo sapiens) (Q9Y336 whole entry): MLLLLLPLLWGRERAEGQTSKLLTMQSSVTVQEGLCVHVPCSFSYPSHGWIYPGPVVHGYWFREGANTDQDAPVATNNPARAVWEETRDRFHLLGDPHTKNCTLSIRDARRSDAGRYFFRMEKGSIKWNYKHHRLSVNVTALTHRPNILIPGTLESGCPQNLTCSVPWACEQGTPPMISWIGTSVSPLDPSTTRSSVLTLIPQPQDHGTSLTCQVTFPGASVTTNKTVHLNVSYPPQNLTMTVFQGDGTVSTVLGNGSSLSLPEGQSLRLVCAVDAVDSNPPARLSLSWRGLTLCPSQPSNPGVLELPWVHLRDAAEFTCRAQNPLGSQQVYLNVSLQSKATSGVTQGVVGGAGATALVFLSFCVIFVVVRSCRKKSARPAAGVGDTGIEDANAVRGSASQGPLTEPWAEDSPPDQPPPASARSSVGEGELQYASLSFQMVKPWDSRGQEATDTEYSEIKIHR
Sequence of Protein translocase subunit SecA (Escherichia coli (strain K12)) (P10408 whole entry): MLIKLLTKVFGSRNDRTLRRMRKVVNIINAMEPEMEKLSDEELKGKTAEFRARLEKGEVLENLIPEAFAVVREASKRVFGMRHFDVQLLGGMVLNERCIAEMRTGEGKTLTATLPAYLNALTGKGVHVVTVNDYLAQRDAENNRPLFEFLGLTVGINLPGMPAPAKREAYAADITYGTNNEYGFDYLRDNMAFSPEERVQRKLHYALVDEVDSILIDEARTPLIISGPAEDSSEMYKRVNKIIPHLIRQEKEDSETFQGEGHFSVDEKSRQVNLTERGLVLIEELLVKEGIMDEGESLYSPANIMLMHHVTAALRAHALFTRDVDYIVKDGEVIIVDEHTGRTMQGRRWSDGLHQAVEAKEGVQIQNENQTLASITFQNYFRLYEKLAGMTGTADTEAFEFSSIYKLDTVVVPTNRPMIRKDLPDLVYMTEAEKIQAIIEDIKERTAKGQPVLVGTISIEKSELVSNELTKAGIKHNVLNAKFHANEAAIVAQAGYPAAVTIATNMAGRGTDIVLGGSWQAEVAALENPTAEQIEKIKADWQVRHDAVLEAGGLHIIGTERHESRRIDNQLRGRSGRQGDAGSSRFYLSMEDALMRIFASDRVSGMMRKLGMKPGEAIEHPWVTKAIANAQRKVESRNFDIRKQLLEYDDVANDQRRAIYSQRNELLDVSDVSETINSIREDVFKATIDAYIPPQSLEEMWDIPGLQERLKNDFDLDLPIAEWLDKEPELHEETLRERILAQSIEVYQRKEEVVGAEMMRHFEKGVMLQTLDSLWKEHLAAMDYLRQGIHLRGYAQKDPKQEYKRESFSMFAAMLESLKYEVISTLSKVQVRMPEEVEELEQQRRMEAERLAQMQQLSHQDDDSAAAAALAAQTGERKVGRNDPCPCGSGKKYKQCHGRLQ

| SMILES | Percent Effect [1] [%] | Percent Effect [2] [%] | Percent Effect [3] [%] | Percent Effect [4] [%] | Percent Effect (Trypanosoma cruzi) [%] | Percent Effect [5] [%] | Percent Effect [6] [%] | Percent Effect (Homo sapiens) [%] | Percent Effect [7] [%] | Percent Effect [8] [%] | Percent Effect [9] [%] |
| --- | --- | --- | --- | --- | --- | --- | --- | --- | --- | --- | --- |
| O=C(COC(=O)Cc1cccs1)NCc1cccc(NC(=O)C2CC2)c1 | -4.92 | 21.1 | 1.38 | -10.9 | -3.27 | -1.08 | 3.47 | 4.04 | 5.42 | 16.1 | -4.73 |
| O=C(NCC(O)CN1CCc2ccccc2C1)Nc1cccnc1 (stereo not given) | -4.38 | 13 | 3.15 | 3.21 | 0.294 | 3.58 | 11.2 | 14.5 | 1.91 | -25.9 | -11.5 |
| O=C(NCC(O)c1cccs1)c1cccc(Cl)c1 (stereo not given) | -0.149 | 13.7 | 3.83 | 0.22 | 3.72 | 7.27 | 25.6 | 13.3 | 6.45 | 17.5 | -6.71 |
| CN(C)C(=O)N1CCN(C(=O)C(c2ccccc2F)N(C)C)CC1 (stereo not given) | -3.25 | 9.72 | -8.74 | 14.1 | 6.71 | 7.06 | 14 | -4.8 | 4.21 | 7.69 | -9.49 |
| Cn1cnnc1S(=O)(=O)C1CCN(S(=O)(=O)C2CC2)CC1 | -2.77 | -2.74 | 14.5 | 1.56 | -3.72 | -2.27 | 9.41 | -3.78 | -3.23 | 2.5 | -1.03 |
| CCc1nc2n(n1)CC(Nc1cc(C)nc3ncnn13)CC2 (stereo not given) | -3.29 | 8.22 | -10.8 | 12.4 | 5.68 | 8.64 | 14.4 | 18.4 | 3.23 | 12.5 | -7.89 |
| Cc1cc(C)n(CC2CN(Cc3cscn3)CCO2)n1 (stereo not given) | -2.86 | 23.7 | -2.52 | -2.39 | 2.63 | -0.383 | 27.2 | -6.47 | 7.35 | 21.9 | -11.6 |
| Cc1nc(CCC(=O)NC2CCC2)cc(C2CCNCC2)n1 | -4.77 | 26.7 | -4.67 | -2.25 | 6.1 | -4.43 | 4.67 | 3.41 | 4.25 | 19.2 | -7.72 |
| CC(C)CN1CCC(NC(=O)c2ccc(F)cc2I)CC1 | -4.38 | 23.6 | -16 | 29.2 | 7.48 | 39.7 | 8.6 | -5.59 | 4.21 | 17.9 | -10.3 |
| CC(C)Oc1cccc(C(=O)C2CCCN(C(=O)c3ncn[nH]3)C2)c1 (stereo not given) | -0.804 | -2.7 | -3.49 | 0.785 | 7.92 | -1.91 | 21.6 | 3.35 | 6.88 | 12.2 | -3.93 |
| CCc1ccccc1CN1CC[C@@H](NC(=O)c2cccnc2)[C@H](O)C1 | -2.67 | 1.39 | -0.714 | 6.65 | 8.26 | 0 | 12.8 | -21.1 | 3.16 | 10.3 | -3.67 |
| Cc1nn(C)c(C)c1NC(=O)CCn1ncc2c(C)cccc21 | -5.82 | 7.79 | 1.49 | 9.37 | 2.85 | 9.65 | 13.3 | 5.45 | 6.45 | 13.6 | 41.5 |
| CCc1nc(C)c(C(=O)N2C[C@H]3CC[C@@H]2CN(S(=O)(=O)N(C)C)C3)s1 | -5.92 | 2.67 | -0.605 | -2.09 | -8.28 | -2.08 | 15.9 | 21.2 | -0.546 | 3.7 | -4.98 |
| O=C(NCc1ccoc1)Nc1ccc(CN2CCOC2=O)cc1 | -4.58 | 1.39 | 6.74 | -4.22 | -6.12 | 0 | 15.1 | 24.8 | 0 | -5.13 | -2.04 |
| Cc1[nH]c(=O)[nH]c(=O)c1CN1CCCC(CCc2ccccc2)C1 (stereo not given) | -1.15 | 2.7 | -3.11 | 8.59 | -5.02 | 0.952 | 18.1 | -0.602 | 4.76 | 17.1 | -3.68 |
| COC(=O)CN(C)C1CCc2ccccc21 (stereo not given) | -0.581 | 15.8 | 1.01 | 8.14 | 1.5 | 5.36 | 18.4 | -4.6 | 7.35 | 9.76 | -8.13 |
| Cc1cnc(C(=O)N(CCN(C)C)Cc2ccc(Cl)cc2)cn1 | -0.752 | 20.8 | 5.67 | 9.21 | 4.37 | 9.71 | 15.3 | -3.66 | 4.21 | 10.3 | -4.76 |
| Cc1cnn(CCNCC(=O)NCC2(c3ccccc3)CCC2)c1 | -3.26 | 10.4 | 0.236 | -13.1 | -5.19 | -3.58 | 12.4 | 11.5 | 12.4 | 14.1 | -19.9 |
| C[C@@H]1CN(C(=O)c2cnc(C3CC3)nc2)CC[C@@]1(O)C1CCOCC1 | -3.43 | 10.8 | -4.34 | 21.6 | 4.44 | -8.57 | 6.55 | -5.6 | 4.76 | 9.76 | -5.75 |
| CCOc1ccc(S(=O)(=O)NC(=O)CCC2CCCO2)cc1 (stereo not given) | -3.8 | 13.5 | -7.18 | -5.67 | 0.283 | -5.21 | 17.5 | 1.86 | 10.3 | 18.5 | -9.06 |
